# Rev-erbA mod: Rev-erb alpha (human) modulation; P20393; Rev-erbα–FITC-DNA binding, fluorescence polarization, 90 min; activity, % at 10 µM; 0.79% of 370,000 active;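 active means activity above about 14%, limit read from the data; passing the limit was not always enough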;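 further: 0% = DMSO wells with 35 nM protein and 100% = DMSO wells with 750 nM protein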
# PG9 Ab binder: PG9 antibody binding by small molecule; TR-FRET gp120-PG9 antibody binding; inhibition, % at 6.7 µM; 0.43% of 360,000 active; in the data active means inhibition above about 8.5%
# PKA-R2B activ: activates the human PKA-R2B holoenzyme complex; P22694+P31323; PKA-R2B holoenzyme dissociation, Cy5-IP20 fluorescence polarization; R2B truncated from residue 108, S112A mutant; 0% DMSO only, 100% 113 µM cGMP; activation, % at 11.4 µM; 0.079% of 340,000 active;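 active means activation above a cutoff set at the mean over all compounds plus 3 SD, cut at about 18% in these data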;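 further: higher means more holoenzyme dissociation and a rise in polarization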
# Target sequence (P31323 whole entry, looked up, other chains not shown, the tested form may be a part): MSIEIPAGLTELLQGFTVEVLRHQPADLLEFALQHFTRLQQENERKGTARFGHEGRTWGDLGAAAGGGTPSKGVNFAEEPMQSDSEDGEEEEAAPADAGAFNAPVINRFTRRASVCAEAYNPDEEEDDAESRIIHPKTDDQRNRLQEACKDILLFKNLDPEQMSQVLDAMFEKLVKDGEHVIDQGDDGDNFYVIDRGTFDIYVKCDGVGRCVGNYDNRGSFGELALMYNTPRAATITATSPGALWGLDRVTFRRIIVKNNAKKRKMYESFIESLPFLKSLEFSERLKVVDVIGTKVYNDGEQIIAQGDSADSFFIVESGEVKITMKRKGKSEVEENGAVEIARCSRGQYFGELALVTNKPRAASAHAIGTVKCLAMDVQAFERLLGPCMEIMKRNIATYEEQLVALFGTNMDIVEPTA
# PKA-R1A act: activates the PKA-R1A holoenzyme complex; P00514+P68181; PKA-R1A dissociation, Cy5-IP20 fluorescence polarization; scaled: DMSO 0%, 113 µM cGMP 100%; activation, % at 11.4 µM; 0.083% of 340,000 active; AID 504707;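 active means percent activation above the mean of all tested compounds plus 3 SD, cut at about 19% in these data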;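 further: higher means more PKAc released from R1A so a rise in polarization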
# PG9 binder conf: PG9 antibody binding, confirmed | 90% of 1,500 active | TR-FRET PG9 antibody binding, biochemical | shares compounds with PG9 Ab binder | inhibition, % at 6.7 µM; in the data active means inhibition above about 9%
# PGV04 counter: binds control antibody PGV04 in PG9 binder counter-screen | shares compounds with PG9 Ab binder | TR-FRET PGV04 antibody-gp120 binding, biochemical | inhibition, % at 6.7 µM | 95% of 1,500 active; in the data active means inhibition above about 9.5%
# PG9 bind DR: PG9 antibody binding, dose response. shares compounds with PG9 Ab binder. TR-FRET PG9 antibody-gp120 binding inhibition. IC50, µM. 95 tested, under 10 active; in the data active means IC50 below about 10 µM
# PGV04 binding DR: counter-screen for PG9 binders: binding to control antibody PGV04; IC50, µM; shares compounds with PG9 Ab binder; TR-FRET binding to control antibody PGV04; 20% of 95 active
# PG126 DR counter: PG126 binding, dose response counter-screen. shares compounds with PG9 Ab binder. TR-FRET binding to antibody PG126, counterscreen. IC50, µM. 20% of 95 active. AID 651939
# Starred values were filed as active, the others as inactive; i = inactive; · = no result shown. Rows were chosen to be rich in hits. Some 1.2% of all compounds tested hit in one or more screens of this group. Unless noted, no stated cut-off is given here; in the data, active means IC50 below about 9 µM; inactive means the rest.
SMILES,Rev-erbA mod,PG9 Ab binder,PKA-R2B activ,PKA-R1A act,PG9 binder conf,PGV04 counter,others
CCCC1Cc2c(sc3nc(SC)nc(N)c23)CO1 (stereo not given),24,16*,4,8,18*,34*,
FC(F)(F)c1ccccc1Cc1c(C2CCCCC2)nc2ccc(Cl)cn12,1,-1,·,·,·,·,
Cn1nc(CC(=O)NC2CCCCCCCCCCC2)c2ccccc2c1=O,-5,0,-9,-8,·,·,
COC(=O)C1CN(C2CCCC2)CCS(=O)(=O)N1Cc1ccc(C(F)(F)F)cc1 (stereo not given),6,·,·,·,·,·,
S=c1nc[nH]c2c1cnn2-c1ccccc1,11,17*,-6,-1,7,7,PG9 bind DR=>67;PGV04 binding DR=>67;PG126 DR counter=>67
CC(=O)Nc1c(-c2ccc(C(F)(F)F)cc2)nc2ncccn12,-9,·,·,·,·,·,
COc1ccc(C2/C(=C(/O)c3ccc(C)cc3)C(=O)C(=O)N2c2ccccn2)cc1OC (stereo not given),2,0,-5,0,·,·,
Nc1cc2sc(-c3ccc(C(=O)O)cc3)nc2cc1Cl,-9,8.6*,6,5,12*,20*,
N#Cc1c(-c2ccccc2)nc(SCc2cccc(Cl)c2)[nH]c1=O,-6,8.7*,5,-1,14*,21*,
COc1cc(-c2nc(-c3cccc(C)c3)no2)cc(OC)c1OC,-2,1,4,-3,·,·,
O=C1C(=O)N(CCCn2ccnc2)C(c2ccc(Br)cc2)/C1=C(\O)c1ccc2c(c1)OCCO2 (stereo not given),10,14*,-5,-14,13*,15*,
O=C(CCc1nc2sc3c(c2c(=O)[nH]1)CCCC3)Nc1ccccc1Cl,4,17*,-13,-2,19*,34*,
CCc1ccc(OCC(=O)OCC(=O)c2ccc3c(c2)NC(=O)CO3)cc1,16,15*,-11,11,24*,33*,
Cc1ccc(-n2c(SCC(=O)Nc3cc(S(=O)(=O)N4CCOCC4)ccc3Cl)nc3ccccc3c2=O)cc1,12,0,-8,-13,·,·,
COC(=O)c1ccc(N2CCN(S(=O)(=O)c3ccc(C)cc3)CC2)c([N+](=O)[O-])c1,-2,-1,-8,-5,·,·,
O=C(NCCC1CCCCN1S(=O)(=O)c1ccc(F)cc1)C(=O)Nc1ccccc1F (stereo not given),0,10*,-14,11,4,7,
CCN(CC(=O)NC(C)C)Cc1nc2c(Br)cc(Br)cc2c(=O)[nH]1,5,23*,0,-11,40*,52*,
COC(=O)[C@@H]1[C@H](O[Si](C)(C)C(C)(C)C)[C@H]2O[C@H]2C[C@H]1S(=O)(=O)c1ccccc1,-5,·,·,·,·,·,
COc1ccc(C(=O)COC(=O)c2ccc(-n3cnnn3)cc2)c(OC)c1,14,24*,-6,-4,36*,44*,
N=c1ccn2c(n1)O[C@@H]1[C@@H](O)[C@H](CO)O[C@@H]12,-6,·,·,·,·,·,
N/C(=N\c1nc2ccccc2o1)NC(=O)c1ccccc1NC(=O)c1ccccc1,18,11*,-2,-3,11*,19*,
COc1ccc(C(=O)/C=C2/Sc3cc4c(cc3N2C)OCO4)cc1,1,40*,-10,-12,56*,49*,PG9 bind DR=>67;PGV04 binding DR=2.4*;PG126 DR counter=2.4*
COc1ccc(/C(O)=C2/C(=O)C(=O)N(CCCN(C)C)C2c2ccc(Cl)cc2)cc1OC (stereo not given),2,13*,-3,-4,23*,30*,
CCOc1ccc(/C(O)=C2/C(=O)C(=O)N(c3ccccn3)C2c2ccc(Cl)cc2)c(C)c1 (stereo not given),2,11*,-4,-7,13*,19*,
CC(C)C1CCC(C(=O)N[C@@H](Cc2ccccc2)C(=O)O)CC1 (stereo not given in full),-5,·,·,·,·,·,
SMILES,Rev-erbA mod,PG9 Ab binder,PKA-R2B activ,PKA-R1A act,PG9 binder conf,PGV04 counter,others
COc1ccc(N(C(=O)c2snc(C(N)=O)c2N)C(C(=O)NC2CCCC2)c2ccc(OC)c(OC)c2)cc1 (stereo not given),-5,0,1,-4,·,·,
Clc1cc(Cl)cc(CNC2CCC23CCC(c2ccccc2)CC3)c1 (stereo not given),0,·,·,·,·,·,
COC(=O)[C@]12C[C@H](CC(=O)NCC3CCCCC3)C(=O)N(CCC3=CCCCC3)C1=C[C@H](C(C)C)O[C@@H]2C1CC1,2,·,·,·,·,·,
O=C(O)c1cccc(N2C(=O)c3cccc4c(Cl)ccc(c34)C2=O)c1,0,0,5,3,·,·,
Cc1cc(C)cc(OCC(C)CN2CCC(C(O)(c3ccccc3)c3ccccc3)CC2)c1 (stereo not given),-3,·,·,·,·,·,
CC(=O)OCC(=O)[C@@]12OC3(CCCC3)O[C@@H]1CC1C3CCC4=CC(=O)C=C[C@]4(C)[C@@]3(F)[C@@H](O)C[C@@]12C (stereo not given in full),1,·,·,·,·,·,
CCn1cnc2sc(C(=O)Nc3ccccc3OC)c(C)c2c1=O,3,53*,-2,2,46*,65*,
Cc1cccc2cc(C#N)c(SCC(=O)NNC(=O)Cc3ccccc3)nc12,13,17*,0,-14,35*,28*,
COC(=O)[C@]12C[C@H](CC(=O)NCc3ccc(OC)c(OC)c3)C(=O)N(Cc3ccco3)C1=C[C@H](COCc1ccccc1)O[C@@H]2C,-3,·,·,·,·,·,
CCCCc1nc2sc3c(=O)n(N)cnc3c2c2c1CCCC2,2,0,-3,-6,·,·,
COC(=O)c1sc(NC(=S)NC(=O)c2ccccc2)nc1C,23,-1,-6,2,·,·,
Nn1c(SCC(=O)Nc2ccccc2-c2ccccc2)nnc1-c1cc(-c2ccccc2)n[nH]1,-10,·,·,·,·,·,
CC(C)CC(=O)N[C@H](C(=O)NC(C(=O)NC(CC(C)C)[C@@H](O)CC(=O)N[C@@H](C)C(=O)N[C@@H](CC(C)C)[C@@H](O)CC(=O)O)C(C)C)C(C)C (stereo not given in full),-2,·,·,·,·,·,
O=C(C1=C(O)C(=O)N(CCN2CCOCC2)C1c1ccc(F)cc1)c1cc2ccccc2o1 (stereo not given),2,11*,3,0,17*,22*,
CS(=O)(=O)N[C@@H]1C[C@@H]2O[C@@H](CO)CC[C@@H]2O[C@@H]1CCc1ccc(/C=C/c2ccccc2)cc1,4,·,·,·,·,·,
Cc1nc2ccccc2nc1CSc1nncs1,-1,9.8*,-4,-11,6,7,
COc1cccc(Nc2nc3cc(OC)ccc3cc2C#N)c1,24,13*,-1,10,24*,25*,
CSc1nc2sc3c(c2c(=S)[nH]1)CC(C)(C)OC3,-2,12*,-13,2,44*,73*,
COc1cc(-c2cc(-c3ccccc3)nc(SCC(=O)O)c2C#N)cc(OC)c1OC,-2,-2,-11,2,·,·,
COc1ccc2c(COC(=O)CC3Sc4ccccc4NC3=O)cc(=O)oc2c1 (stereo not given),0,-2,2,-10,·,·,
O=C(CSc1nc2ccccc2nc1N1CCCC1)N1CCN(C(c2ccccc2)c2ccccc2)CC1,-8,·,·,·,·,·,
